An excerpt weighted towards active compounds, which were near 7.4% of everything screened.
Rab9 prom act = Rab9 promoter activation. AID 485297. hit rate 2.8% among 320,000. Huh7 Rab9 promoter-luciferase reporter, luminescence, 24 h. Potency, µM (top dose mostly 9.22 µM), hits mostly activators; also: nearly all actives have a fitted effect of over 60% in size
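Stable Rab9-luc Huh7, 1500 cells/well, 2 h settle; cmpd in DMSO, 24 h, 37 °C/5% CO2; luciferase reagent 10 min RT; luminescence.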
NPC1 promoter act = NPC1 promoter activation; Huh7 NPC1 promoter luciferase reporter, 24 h; Potency, µM (doses to about 9.22 µM), hits mostly activators; hit rate 2.4% among 320,000; AID 485313; also: nearly all actives have a fitted effect of over 60% in size
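Quantitative HTS used a cell-based reporter: Huh7 cells stably bearing the NPC1 promoter upstream of luciferase were treated with compounds for 24 h, and promoter activation was read as luminescence.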
FLuc modulator = firefly luciferase modulation, counter-screen for miR-21 project. hit rate 6.9% among 360,000. Potency, µM (series often up to 57.5 µM), actives largely listed as inhibitors. purified FLuc, Km substrates, luminescence inhibition. AID 588342; also: nearly all actives have a fitted effect of over 55% in size
Target sequence (P08659 whole entry, looked up): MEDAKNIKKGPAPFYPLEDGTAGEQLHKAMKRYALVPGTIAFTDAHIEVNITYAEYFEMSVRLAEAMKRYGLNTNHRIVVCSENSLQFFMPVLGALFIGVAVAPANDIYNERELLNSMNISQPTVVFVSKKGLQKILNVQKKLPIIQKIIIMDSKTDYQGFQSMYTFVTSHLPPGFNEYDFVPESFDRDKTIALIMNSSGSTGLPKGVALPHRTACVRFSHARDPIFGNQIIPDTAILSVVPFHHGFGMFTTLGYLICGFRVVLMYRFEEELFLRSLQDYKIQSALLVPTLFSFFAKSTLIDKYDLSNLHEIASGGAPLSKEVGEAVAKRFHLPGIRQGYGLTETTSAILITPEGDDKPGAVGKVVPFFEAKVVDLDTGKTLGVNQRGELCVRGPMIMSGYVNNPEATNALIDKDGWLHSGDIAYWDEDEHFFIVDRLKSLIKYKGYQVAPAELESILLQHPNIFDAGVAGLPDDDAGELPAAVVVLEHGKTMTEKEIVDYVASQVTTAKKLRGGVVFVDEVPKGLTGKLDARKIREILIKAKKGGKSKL
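Purified P. pyralis luciferase, 10 nM final, with Km-level 10 uM D-luciferin and 10 uM ATP in 50 mM Tris acetate pH 7.5, 10 mM Mg acetate, 0.01% Tween-20, 0.05% BSA; 6-point qHTS titration about 60 µM downward; luminescence read.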
SMN2 splice up = increases expression of the SMN2 splice variant; hit rate 2.8% among 210,000; Potency, µM (titrated, usually from 46.1 µM), actives largely listed as activators; HEK293 SMN2-luciferase splicing reporter, luminescence, 30-36 h; AID 1458; also: nearly all actives have a fitted effect of over 55% in size
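qHTS luciferase splicing reporter: luminescence rises when SMN2 exon 7 is included in transfected HEK293 cells. Compound exposure lasted 30-36 h at 37C, with 4.5 mM final sodium butyrate as control, followed by a ONE-Glo read.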
ELG1 genotox = genotoxicity induction in ELG1-luciferase HEK293T cells; HEK293T ELG1-luciferase reporter, luminescence, 16 h; hit rate 1.3% among 330,000; Potency, µM (series often up to 46 µM), hits mostly activators; also: nearly all actives have a fitted effect of over 60% in size
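Genotoxic stress is detected as increased luminescence from luciferase-tagged ELG1 in HEK293T cells, measured with ONE-Glo after a 16 hr treatment at 37 °C.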
Numbers stand for hits; - = inactive; ? = inconclusive; . = no result shown; [ ] = remark or other dose. Calls follow the shape of the dose curve; as a rule, active = well fitted curve in the direction sought with a large enough effect; inconclusive = small, poorly fitted or top-dose-only effect, or another doubt; inactive = no such curve, though single readings can be large; an effect the other way counts as inactive or inconclusive.

SMILES | Rab9 prom act | NPC1 promoter act | FLuc modulator | SMN2 splice up | ELG1 genotox
CCCCOc1ccc(C(=O)Nc2nc3c(s2)CC(C)CC3)cc1 (stereo not given) | . | . | - | . | .
Cc1cc([N+](=O)[O-])nn1Cc1ccc(C(=O)N/N=C/c2ccc(N(C)C)cc2)cc1 | - | - | 9.5µM | . | -
COc1ccc(Cl)cc1NC(=S)NNC(=O)c1cccs1 | - | - | 27µM | . | -
Cc1cccc(Cn2c(=O)n3nc(-c4ccccc4)nc3c3ccccc32)c1 | . | . | - | - | .
Cc1ccccc1Nc1c(-c2c[nH]c3ccccc23)nc2ccccn12 | . | . | - | - | .
COc1ccc(N=Cc2sc(O)c3ccccc23)cc1 | 1.58µM | ? | 3.79µM | 2.82µM | -
O=C(COC(=O)C1CCC1)NCc1ccccc1Cl | - | - | 24µM | - | -
COc1cccc(CNC(=O)Cc2ccc(OC)c(S(=O)(=O)N3CCOCC3)c2)c1 | - | - | - | . | -
COc1c(Cl)cc(C(=O)Nc2cccc(-c3nc4ccccc4[nH]3)c2)cc1Cl | . | . | ? | - | .
CCN(C(=O)c1ccncc1)c1c(N)n(Cc2ccccc2)c(=O)[nH]c1=O | - | - | - | . | -
CCC(=O)N/C(N)=N/c1nc2ccccc2o1 | 1.1µM | 4µM | 11µM | . | ?
O=C1Nc2cccnc2Sc2ccccc21 | - | - | - | - | -
CCn1c(=O)c2sccc2n2c(CCCC(=O)N3CCN(c4cc(C)ccc4C)CC3)nnc12 | . | . | - | . | .
N#C/C(C(=O)Oc1ccccc1)=C1\C=CC=CN1 | 2.8µM | 3.5µM | 19µM | - | ?
Cn1cccc1C(=O)OCC(=O)NCCCc1ccccc1 | . | . | . | . | -
Cc1cc(C(=O)CSc2n[nH]c(N)n2)c(C)n1-c1cc(F)ccc1F | ? | - | -[2.3 µM] | - | -
O=C(NNC(=O)c1ccc2c(=O)n3c(nc2c1)CCC3)c1ccc(Cl)cc1 | - | - | - | . | -
Cc1no[n+]([O-])c1COc1ccc(/C=C2\NC(=S)NC2=O)cc1 | - | - | - | - | -
Cc1ccc(CNC(=O)c2ccccc2NC(=O)CN2CC(C)OC(C)C2)cc1 (stereo not given) | - | - | - | . | -
COc1cccc(CNc2cc(C)nc3nc(-c4ccc(C)cc4)nn23)c1 | . | . | 1.7µM | . | .
O=C(NNC(=O)c1ccc(O)cc1O)c1ccc(-c2ccccc2)cc1 | - | - | 19µM | . | -
[O-]/[N+](=C\c1ccncc1)c1ccc(Br)cc1 | ? | ? | 8.5µM | . | ?
Oc1ccc(Nc2nc(-c3ccc(Cl)cc3)nc3ccccc23)cc1 | . | . | ? | - | .
CCN=c1scc(C)n1/N=C/c1cc(Br)c(O)c(OC)c1 | - | - | ? | ? | -
O=C(Nc1nc2ccc(F)cc2s1)c1ccc(N2CCCC2=O)cc1 | 0.316µM | 0.398µM | - | . | 0.461µM
SMILES | Rab9 prom act | NPC1 promoter act | FLuc modulator | SMN2 splice up | ELG1 genotox
COc1cccc(NC(=O)c2oc3ccccc3c2NC(=O)c2ccc(F)c(F)c2)c1 | . | . | - | - | .
Cc1ccc(C)c(CNC(=O)Nc2ccccc2)c1 | ? | ? | 13.5µM | . | ?
O=C(Nc1ccc2c(c1)OCCO2)c1c(F)cccc1F | 3.2µM | 2.5µM | 6µM | 13µM | 3.3µM
O=C(OCCOc1ccccc1)c1n[nH]c2ccccc12 | 2.2µM | 3.5µM | 6µM | . | ?
COc1ccc(-c2noc(CCc3ccccc3)n2)cc1 | ? | ? | 15µM | - | ?
COc1ccc(-c2nc3sc(CCNC(=O)Cc4ccc(F)cc4)c(C)n3n2)cc1 | . | . | - | . | .
Cc1cc2n(n1)C(c1ccc3c(c1)OCO3)Nc1c(C)cccc1-2 (stereo not given) | - | - | - | 4µM | -
c1ccc(-c2nc3cc4ccccc4cc3[nH]2)nc1 | 0.63µM | 0.63µM | 0.11µM | 0.45µM | 0.23µM
COc1ccc(/C=C2\SC(=O)N(CCC(=O)N3CCN(C)CC3)C2=O)cc1 | - | - | 19µM | . | -
Cc1sc2nc(-c3ccco3)oc(=O)c2c1C | - | - | ? | - | -
CCCCc1ccc(NC(=S)Nc2ccc(Nc3ccc(OC)cc3)cc2)cc1 | - | - | - | - | -
CCOc1cc2c(C#N)c(N3CCCCC3)nc(N)c2c(N)n1 | ? | - | 15µM | - | ?
Oc1ccc(Nc2nc(-c3cccnc3)cs2)cc1 | - | - | 9.5µM | . | ?
COc1ccc(-n2nc([N+](=O)[O-])c(=NCc3cccnc3)n2O)cc1 | 2.82µM | 3.55µM | ? | - | ?
CCCCOc1ccc(-c2cnc3ccccc3n2)cc1 | 0.45µM | 0.4µM | 0.43µM | 1.4µM | ?
Nc1ncnc2c1ncn2[C@@H]1O[C@H](CNC(=O)[C@@H](N)C2CCCCC2)[C@@H](O)[C@H]1O | . | . | . | . | -
COc1ccc(-c2csc(N3CCC(c4ccccc4)C3)n2)cc1 (stereo not given) | ? | ? | 4.3µM | - | -
Cc1cccc(CSCc2ccc(C(=O)NCCc3ccccc3)o2)c1 | . | . | - | . | .
COc1cccc(NC(=O)C(=O)NCCC2CCCCN2S(=O)(=O)c2ccccc2)c1 (stereo not given) | - | - | 24µM | . | -
Cc1ccc(-c2noc(C3CCCN(C(=O)c4ccccc4)C3)n2)o1 (stereo not given) | ? | ? | 19µM | ? | 9.2µM
O=C(NCc1ccccc1)c1c[nH]c2cc3c(cc2c1=O)OCCO3 | 2.5µM | 3.2µM | 2.4µM | 13µM | ?
O=C(/C=C/c1cccc(F)c1)c1ccc(N2CCOCC2)cc1 | ? | ? | 1.1µM | . | ?
CN(C)/C=N/S(=O)(=O)c1cccn1-c1ncc(C(F)(F)F)cc1Cl | - | - | - | - | -
CCCOC(=O)c1cc(NC(=O)/C=C/c2ccccc2)ccc1O | - | - | 15µM | . | -
Cc1ccc(NC(=S)N2CCSC2c2cccs2)cc1 (stereo not given) | - | - | 15µM | - | -
SMILES | Rab9 prom act | NPC1 promoter act | FLuc modulator | SMN2 splice up | ELG1 genotox
O=C(O)c1cccc(Nc2ccc([N+](=O)[O-])cn2)c1 | - | - | ? | . | -
COc1ccc2c(Cl)c(C(=O)N/N=C/c3ccc4c(c3)OCO4)sc2c1 | - | - | - | - | -
O=C(O)c1ccc2c(c1)C(=O)N(c1cccc(C(=O)/C=C/c3ccccc3)c1)C2=O | - | - | 2.7µM | . | -
Cc1ccc(N2C(=O)c3ccccc3C2C(=O)c2cc(C)ccc2O)cc1 (stereo not given) | - | - | ? | 13µM | -
CCOc1ccc(Nc2nc(-c3cccnc3)cs2)cc1 | 2.2µM | 2.2µM | ? | . | ?
CCCC1CCC(c2ccc(OCC)cc2)=CC1=O (stereo not given) | 3.5µM | 2µM | 6.7µM | . | ?
COc1cc(NC(=O)n2ncc3cc(Cl)ccc32)cc(OC)c1 | ? | - | 12µM | . | ?
O=C(c1cc(COc2cccc3cnccc23)on1)N1CCCC(CCCO)C1 (stereo not given) | - | - | - | . | -
O=C(c1ccccc1)c1ccc(OC(=O)C2CCCCC2)cc1 | - | - | 13µM | . | -
Cc1ccc(N2C(=O)CC(C)CC2=O)cc1 | - | - | - | . | -
COc1cc(/C=C(\C#N)c2nc3ccccc3[nH]2)ccc1OCc1cccc(C(F)(F)F)c1 | . | . | - | - | .
O=C(/C=C/c1cccs1)Nc1ccc([N+](=O)[O-])cc1 | ? | - | ? | ? | -
C/C(=N/NC(=O)NC12CC3CC(CC(C3)C1)C2)c1ccccc1 | -[1.84 µM] | - | - | . | -
Cc1nc(NC(=O)c2ccco2)sc1C(=O)O | - | - | 11µM | . | -
O=S(=O)(c1ccc(Cl)cc1)c1nnn2c1nc(N1CCCCC1)c1sccc12 | . | . | - | . | .
Cc1cccc(Nc2nc(-c3ccc(F)c(C)c3)cs2)n1 | 4µM | 3.2µM | 6µM | . | -
Cn1cccc1/C=N/n1c(-c2ccc(C(C)(C)C)cc2)n[nH]c1=S | - | - | 21µM | - | -

Assay outcomes as filed in PubChem BioAssay.
